High-throughput results (PubChem)
Sampled rows, rich in hits. Any-hit rate of the full collection: about 6.3%.
tim10-1 inh = growth inhibitors of tim10-1 mutant yeast. S. cerevisiae tim10-1 ts strain growth, BacTiter-Glo, 24 h. AID 463190. inhibition, % at 20 µM. hit rate 2.2% among 330,000;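 active means inhibition of at least 40%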;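 further: mutant grown at 25 °C; 0% = DMSO wells with yeast and 100% = wells holding no yeast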
tim23-1 inh = growth inhibitors of tim23-1 mutant yeast; S. cerevisiae tim23-1 growth, BacTiter-Glo luminescence, 24 h; inhibition, % at 20 µM; hit rate 1.3% among 330,000; AID 463212;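 active means growth inhibition of the mutant yeast at or above 50%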;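 further: temperature-sensitive mutant grown at 25 °C; plate controls were DMSO-treated mutant yeast for no effect and medium wells lacking yeast for full effect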
TIM10 inh = inhibits growth of TIM10 yeast strain; S. cerevisiae TIM10 strain growth, BacTiter-Glo luminescence, 24 h; inhibition, % at 10 µM; hit rate 1.4% among 330,000; AID 463195;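 active means inhibition of 40% or more at the single tested concentration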;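 further: wild-type TIM10 isogenic control strain grown at permissive 25 °C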
Mdm2 MdmX PPI = human Mdm2/MdmX binding inhibition. O15151+Q00987. inhibition, % at 8 µM. SaOS-2 split-luciferase Mdm2/MdmX complementation, luminescence. hit rate 3% among 330,000;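 active means inhibition of at least 50% at 8 µM in the primary screen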
Target sequence (O15151 whole entry, looked up): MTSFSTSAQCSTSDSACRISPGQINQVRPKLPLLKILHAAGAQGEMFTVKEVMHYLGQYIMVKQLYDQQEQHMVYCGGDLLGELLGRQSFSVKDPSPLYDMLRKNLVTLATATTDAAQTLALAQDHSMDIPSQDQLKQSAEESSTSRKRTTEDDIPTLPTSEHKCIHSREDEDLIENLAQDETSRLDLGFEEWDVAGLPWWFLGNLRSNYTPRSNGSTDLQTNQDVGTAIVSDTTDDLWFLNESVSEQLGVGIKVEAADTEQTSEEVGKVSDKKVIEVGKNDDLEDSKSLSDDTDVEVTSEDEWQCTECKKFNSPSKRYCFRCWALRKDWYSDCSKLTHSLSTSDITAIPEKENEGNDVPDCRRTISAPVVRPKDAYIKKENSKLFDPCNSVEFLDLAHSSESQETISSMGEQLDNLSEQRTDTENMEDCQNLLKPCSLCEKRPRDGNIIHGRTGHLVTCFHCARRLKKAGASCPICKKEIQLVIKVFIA
Target sequence (Q00987 whole entry, looked up): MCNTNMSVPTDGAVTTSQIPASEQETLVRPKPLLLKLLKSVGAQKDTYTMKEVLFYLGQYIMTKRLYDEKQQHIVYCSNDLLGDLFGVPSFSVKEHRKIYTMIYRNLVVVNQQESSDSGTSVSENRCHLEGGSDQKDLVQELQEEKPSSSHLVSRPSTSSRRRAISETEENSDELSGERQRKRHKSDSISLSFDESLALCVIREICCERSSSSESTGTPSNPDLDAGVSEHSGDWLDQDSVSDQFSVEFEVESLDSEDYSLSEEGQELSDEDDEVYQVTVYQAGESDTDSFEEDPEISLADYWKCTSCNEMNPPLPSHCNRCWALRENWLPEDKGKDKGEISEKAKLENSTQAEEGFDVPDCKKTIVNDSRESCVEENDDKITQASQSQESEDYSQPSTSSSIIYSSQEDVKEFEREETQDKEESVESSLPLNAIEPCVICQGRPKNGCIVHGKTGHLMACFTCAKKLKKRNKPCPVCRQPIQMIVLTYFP
MPTP block = permeability transition pore inhibition | isolated mouse mitochondria, Ca2+ swelling absorbance, 30 min | inhibition, % at 10 µM | hit rate 1.4% among 360,000;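 active means inhibition of 50% or more, scaled per plate between neutral and stimulator controls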;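 further: 0% = DMSO wells given calcium and 100% = 1 mM EGTA wells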
MPTP counter = membrane potential counter-screen of mitochondrial pore inhibitors; isolated mitochondria, Rhodamine 123 fluorescence; inhibition, % at 10 µM; shares compounds with MPTP block; hit rate 78% among 5,000; in the data active means inhibition above about 22%;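 further: 0% = DMSO vehicle and 100% = positive control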
MPTP abs DR = dose response confirmation of mitochondrial permeability transition pore inhibitors | shares compounds with MPTP block | AID 651561 | isolated mitochondria swelling, absorbance | hit rate 58% among 780 | IC50, µM; in the data active means IC50 below about 20 µM
MPTP cs DR = MPTP inhibitor counter-screen activity, dose response | shares compounds with MPTP block | isolated mitochondria counterscreen, fluorescence read-out | IC50, µM | hit rate 49% among 780 | AID 651564; in the data active means IC50 below about 80 µM
Starred values were filed as active, the others as inactive; i = inactive; · = no result shown.

SMILES | tim10-1 inh | tim23-1 inh | TIM10 inh | Mdm2 MdmX PPI | MPTP block | MPTP counter | others
CCNC(=O)N1c2ccc(OCC)cc2C(C)=CC1(C)C | 9 | -12 | 4 | 15 | 3 | ·
COc1ccc(NS(=O)(=O)c2ccc(N/N=C(\C)c3ccncc3)c([N+](=O)[O-])c2)cc1 | -15 | 10 | -34 | 33 | 68* | 20*
C=CCn1c(SCC(=O)Nc2ccccc2F)nc2ccccc2c1=O | -30 | 14 | -18 | 0 | 0 | ·
COc1ccccc1CNc1nc(NCc2ccc3occc3c2)c2sccc2n1 | · | · | · | · | 72* | 99*
CC(=O)c1cc(Cl)ccc1OC(=O)c1ccco1 | 1 | 5 | 2 | 19 | 2 | ·
CCNc1nc(NC(C)C)nc(-c2ccncc2)n1 | · | · | · | · | 1 | ·
O=C1/C(=C/c2ccc(O)cc2)SC(=S)N1CC1CCCO1 (configuration not stated) | 18 | 38 | 10 | -7 | 60* | 70*
Cc1cc(C(=O)OC(C(=O)Nc2cccc(C(F)(F)F)c2)c2ccccc2)c(C)o1 (configuration not stated) | 33 | 14 | 16 | 14 | 68* | 73*
N#Cc1cc(C(=O)c2cc(F)ccc2O)cn(-c2nccs2)c1=O | 28 | 32 | 31 | 21 | 52* | 86*
COc1ccc(NS(=O)(=O)c2ccc(N3CCOCC3)c(NC(=O)c3ccc(F)cc3)c2)cc1 | 2 | 13 | -1 | 2 | 73* | 17 | MPTP abs DR=>100;MPTP cs DR=>80
CC1=NN(C(=O)c2ccc(Br)cc2)C(O)(C(F)(F)OC(F)(F)F)C1 (configuration not stated) | 25 | 19 | 2 | 4 | 68* | 78*
COc1ccc(C(=O)NNC(=O)OC(C)(C)C)cc1 | 7 | 19 | -15 | -53 | 0 | ·
NC(c1csc(NC(=O)Nc2ccc(OC(F)(F)F)cc2)n1)C1CCCCC1 (configuration not stated) | · | · | · | · | 62* | 88*
O=C(NCCc1cccc(Cl)c1)c1ccc(Cl)c([N+](=O)[O-])c1 | 29 | 35 | 33 | -4 | 81* | 94*
Cc1ccc(NC(=O)CCCc2c[nH]c3ccccc23)nc1 | -16 | 10 | 5 | 10 | 1 | ·
CCC(C)c1ccccc1NC(=O)COC(=O)c1ccc2[nH]c3c(c2c1)CCCC3 (configuration not stated) | 29 | 34 | 16 | 40 | 83* | 73*
CC1(C)N=C(N)N=C(N)N1c1ccc(CCCCc2ccccc2)cc1 | · | · | · | · | 64* | 60*
NC(=S)Nc1cccc(Cl)c1 | 6 | 6 | 13 | 16 | -1 | ·
CCC(C)C1=CC(=Nc2c(C)n(C)n(-c3ccccc3)c2=O)C=C(C(C)CC)C1=O (configuration not stated) | 26 | 27 | 32 | 6 | 6 | ·
Nc1c2c(nc3sc4c(c13)CCCC4)CCCCCC2 | 20 | 2 | 22 | -16 | 86* | 103*
CN(C)CCCOc1nn(Cc2ccccc2)c2ccccc12 | 9 | 17 | -3 | -19 | 75* | -4
COc1ccc(NC(=O)C2C(c3ccccc3)C2(Cl)Cl)cc1 (configuration not stated) | 2 | 18 | 18 | 31 | 31 | ·
O=C1NC[C@H](Cc2ccccc2)N(CC2CCN(CCc3ccc(-c4ccccc4)cc3)CC2)C1=O | · | · | · | · | 3 | ·
CCc1noc(C)c1C(=O)NC1CCCc2c1cnn2-c1cc(C)cc(C)c1 (configuration not stated) | 21 | 32 | 15 | 19 | 1 | ·
COc1ccccc1OCCCCN1CCN(C(c2ccccc2)c2ccccc2)CC1 | 15 | 3 | 16 | 40 | 82* | -7 | MPTP abs DR=i;MPTP cs DR=65*
SMILES | tim10-1 inh | tim23-1 inh | TIM10 inh | Mdm2 MdmX PPI | MPTP block | MPTP counter | others
COc1ccccc1OCC(=O)NNC(=O)C1CCN(c2ncnc3sc(C)c(C)c23)CC1 | 15 | 13 | 10 | 32 | -1 | ·
CCn1ccnc1CN(C)Cc1cn(-c2ccc(C)cc2)nc1-c1cccc(C)c1 | 2 | 10 | 24 | 24 | 51* | -9 | MPTP abs DR=>100;MPTP cs DR=46*
O=C(C1CCCCC1)N1CCN(c2ccnc3cc(Cl)ccc23)CC1 | 28 | 35 | 20 | -18 | 83* | 43*
COc1cc(OC)cc(-c2c(Sc3ccccc3)c3cc(-c4cnc(OC)nc4)ccc3n2C)c1 | · | · | · | · | 0 | ·
Cc1cnc(C(=O)Nc2ccc(OC(F)(F)F)cc2)cn1 | -1 | -11 | -11 | 15 | 1 | ·
O=C(/C=C/c1ccc([N+](=O)[O-])cc1)Nc1ncc([N+](=O)[O-])s1 | · | · | · | · | 83* | 63*
COc1cc(/C=C2\C(=O)N(c3ccccc3)N=C2C)ccc1Oc1ccc([N+](=O)[O-])cc1[N+](=O)[O-] | · | · | · | · | 88* | 61*
Cc1cccc(C)c1-n1c(C)cc(/C=N\Nc2ccc([N+](=O)[O-])cn2)c1C | 27 | 13 | -1 | 38 | 4 | ·
Cn1c(=O)c2cc(NC(=O)NCc3ccccc3)ccc2n1Cc1cccc(C(F)(F)F)c1 | · | · | · | · | 2 | ·
O=[N+]([O-])c1ccc(Oc2ccc(S(=O)(=O)Nc3ccccc3)cc2)cc1 | 29 | 41 | 28 | 9 | 69* | 85*
C[N+](C)(C)c1ccc(/C=N/Nc2nc(Cl)c(C#N)c(Cl)c2Cl)cc1 | · | · | · | · | 92* | 95*
C=Cc1ccc(Cn2nc(-c3ccc(C)cc3)ccc2=O)cc1 | 39 | 39 | 2 | 14 | 69* | 79*
COC(=O)c1c(C)oc2ccc(N(C(=O)c3ccncc3)S(=O)(=O)c3ccc(C)cc3C)cc12 | 10 | 34 | 23 | 33 | 62* | 29*
Cc1ccc(NC(=O)COc2ccc(C(=O)c3ccccc3)cc2)c(O)c1 | -20 | -5 | -9 | 28 | 82* | 97*
COc1ccc(C(=O)Nc2cc(OC)c(NC(=O)Nc3ccccc3)cc2OC)cc1 | · | · | · | · | 1 | ·
Cc1ccc(-c2csc(Cc3nc(-c4cc5ccccc5oc4=O)cs3)n2)cc1 | 21 | 8 | -1 | 4 | 20 | ·
Oc1ccc2oc3c(c2c1/C=N/n1cnnc1)CCCC3 | 27 | 9 | 10 | 43 | 5 | ·
O=C(NNC(=S)Nc1ccc(Cl)cc1Cl)c1ccncc1 | 18 | 18 | 5 | -26 | 63* | 15 | MPTP abs DR=i;MPTP cs DR=42*
COc1ccc(NC(=O)C2Cc3c(-c4ccc5c(c4)OCO5)ccnc3O2)cc1 (configuration not stated) | · | · | · | · | -1 | ·
Cn1c(NCc2ccccc2F)nc2cc(-c3cccc(C(F)(F)F)c3)sc2c1=O | · | · | · | · | 0 | ·
CCc1nc2c(OCCOC)cccn2c1N(C)C(=O)c1ccco1 | · | · | · | · | 1 | ·
O=C(Nc1ccc(-c2nc3ccccc3o2)cc1)c1ccc(N2CCOCC2)c([N+](=O)[O-])c1 | 10 | 3 | -4 | 34 | 87* | 64*
